“And” between values parts separate entries of the source, which are not always exact repeats. Equal values may be shown once. Records with an inconclusive call do not appear. Some structures have more than one record in an assay (separate samples or runs), and their calls can disagree. The source made the active and inactive calls. The calls were made as follows: active = hit-call score of the fitted dose curve at least 0.9, where 1 is the maximum; inconclusive = response in the unintended direction; inactive = score below 0.9.
Assays:
[1] = system: zebrafish Estrogen Receptor (ER2a), gene 317734; assay: ATG_zfER2a_XSP2: Attagene TRANS-FACTORIAL Multi-Species (XSP2) HepG2 Assay for zebrafish Estrogen Receptor (ER2a) (AID 2283818);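 also: hits raise reporter mRNA so AC50 reflects activation of zebrafish ER2a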
Summary of the method: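 Multiplexed trans-reporter readout: RT-PCR then capillary electrophoresis of reporter transcripts after 24 h compound treatment. Human HepG2 carries transfected zebrafish ER2a-Gal4 chimera; 3 nM 6-alpha-fluorotestosterone plus 1.5 nM norgestrel present. Induction scored against DMSO.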

[2] = system: frog Estrogen Receptor (ER), gene 398734; assay: ATG_frER1_XSP2: Attagene TRANS-FACTORIAL Multi-Species (XSP2) HepG2 Assay for frog Estrogen Receptor (ER) (AID 2283821);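 also: hits raise reporter mRNA above DMSO baseline so potency means agonist or activator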
Summary of the method: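 HepG2 cells transiently transfected with multiplexed GAL4-UAS reporter units expressing chimeric NR-Gal4 proteins (TRANS format) were dosed for 24 h. Reporter mRNA was quantified by RT-PCR, FAM primer extension, HpaI digestion and capillary electrophoresis; gain of signal relative to DMSO.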

[3] = ATG_M_19_XSP2: Attagene TRANS-FACTORIAL Multi-Species (XSP2) HepG2 Assay for M32 Transcription Factor (Internal Marker) (AID 2283822)
Summary of the method: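 Internal background marker in a multi-species nuclear receptor TRANS panel: transfected HepG2 cells exposed 24 h, with 3 nM 6-alpha-fluorotestosterone and 1.5 nM norgestrel present. Readout is RT-PCR of reporter transcripts resolved by capillary electrophoresis, gain-of-signal versus DMSO.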

[4] = system: zebrafish Estrogen Receptor (ER2b), gene 317733; assay: ATG_zfER2b_XSP2: Attagene TRANS-FACTORIAL Multi-Species (XSP2) HepG2 Assay for zebrafish Estrogen Receptor (ER2b) (AID 2283823);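 also: fitted upward as reporter gain over DMSO so potency reflects activation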
Summary of the method: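 Transfect HepG2 with GAL4-UAS reporter constructs; dose chemicals, 24 h; isolate RNA, RT-PCR, FAM-label, HpaI digest; capillary electrophoresis. Gain-of-signal vs DMSO.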

[5] = biological target: Estrogen receptor (Homo sapiens) (UniProt P03372); assay: ATG_hERa_XSP2: Attagene TRANS-FACTORIAL Multi-Species (XSP2) HepG2 Assay for human Estrogen Receptor (ERa) (AID 2283827)
Summary of the method: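 Trans-activation of exogenous human ERa-Gal4 chimera read in HepG2 as reporter transcript after 24 h exposure; medium included 3 nM 6-alpha-fluorotestosterone and 1.5 nM norgestrel. Quantified by RT-PCR with capillary electrophoresis, positive-direction fitting against DMSO.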

[6] = system: frog Estrogen Receptor (ER2), gene 100174814; assay: ATG_frER2_XSP2: Attagene TRANS-FACTORIAL Multi-Species (XSP2) HepG2 Assay for frog Estrogen Receptor (ER2) (AID 2283828)
Summary of the method: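 Read-out: reporter transcript levels by RT-PCR with 6-FAM primer extension, HpaI digestion and capillary electrophoresis, scored as induction over DMSO control. Transfected HepG2 carrying Xenopus ER2–GAL4 chimera; compounds incubated 24 h.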

[7] = biological target: Peroxisome proliferator-activated receptor gamma (Homo sapiens) (UniProt P37231); assay: ATG_hPPARg_XSP2: Attagene TRANS-FACTORIAL Multi-Species (XSP2) HepG2 Assay for human Peroxisome Proliferator-activated Receptor gamma (PPARg) (AID 2283829);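 also: actives raise reporter mRNA above DMSO so AC50 reflects PPARg activation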
Summary of the method: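 Transient MRTU transfection, HepG2; TRANS format (exogenous NR-Gal4 chimeras). 24 h chemical exposure with 3 nM 6-alpha-fluorotestosterone and 1.5 nM norgestrel present. Readout: reporter mRNA via RT-PCR/CE fluorescence, up-direction vs DMSO.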

[8] = system: zebrafish Androgen Receptor (AR), gene 100005148; assay: ATG_zfAR_XSP2: Attagene TRANS-FACTORIAL Multi-Species (XSP2) HepG2 Assay for zebrafish Androgen Receptor (AR) (AID 2283825);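 also: hits raise reporter mRNA above DMSO so AC50 reflects agonist-type gain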
Summary of the method: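 After 24 h compound exposure in medium with 3 nM 6-alpha-fluorotestosterone plus 1.5 nM norgestrel, HepG2 cells carrying zebrafish AR–GAL4 reporter constructs were assessed for reporter mRNA gain by RT-PCR and capillary electrophoresis.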

[9] = system: chicken Androgen Receptor (AR), gene 422165; assay: ATG_chAR_XSP2: Attagene TRANS-FACTORIAL Multi-Species (XSP2) HepG2 Assay for chicken Androgen Receptor (AR) (AID 2283819);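 also: hits raise reporter mRNA above DMSO so potency is for activation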
Summary of the method: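 Readout is reporter mRNA induction via RT-PCR/capillary electrophoresis after 24 h chemical exposure, positive direction relative to DMSO. Transiently transfected HepG2 express chimeric chicken AR–GAL4; AR stimulated by 3 nM 6-alpha-fluorotestosterone and 1.5 nM norgestrel.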

[10] = system: frog Androgen Receptor (AR), gene 399456; assay: ATG_frAR_XSP2: Attagene TRANS-FACTORIAL Multi-Species (XSP2) HepG2 Assay for frog Androgen Receptor (AR) (AID 2283824);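 also: reporter mRNA from GAL4-UAS units driven by Xenopus AR-Gal4 chimera; actives raise reporter signal above DMSO so AC50 reflects agonist-like induction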
Description: ATG_XSP2_multi-species_TRANS is a cell-based, multiplexed assay created by modifying the existing Attagene TRANS-FACTORIAL system to include a panel of nuclear receptors from some or all the following species: human (Homo sapiens), mouse (Mus musculus), frog (Xenopus laevis), zebrafish (Danio rerio), chicken (Gallus gallus), and turtle (Chrysemys picta). The ECOTOX-FACTORIAL format uses HepG2, a human liver cell line, with measurements taken at 24 hours after chemical dosing in a 24-well plate. Xsp2 included 3 nM 6-alpha-fluorotestosterone and 1.5 nM norgestrel to stimulate the androgen receptor.ATG_frAR_XSP2 is one of 29 assay components measured or calculated from the ATG_XSP2_multi-species_TRANS assay. It is designed to make measurements of mRNA induction, a form of inducible reporter, as detected with fluorescence intensity signals by Reverse transcription polymerase chain reaction (RT-PCR) and Capillary electrophoresis technology.The assay endpoint ATG_frAR_XSP2 was analyzed in the positive analysis fitting direction relative to DMSO as the negative control and baseline of activity. […] Furthermore, this assay endpoint can be referred to as a primary readout, because this assay has produced multiple assay endpoints where this one serves a reporter gene function. […]

Measured: AC50

Chain of Peroxisome proliferator-activated receptor gamma (Homo sapiens) (P37231 whole entry, looked up, the tested form may be a part): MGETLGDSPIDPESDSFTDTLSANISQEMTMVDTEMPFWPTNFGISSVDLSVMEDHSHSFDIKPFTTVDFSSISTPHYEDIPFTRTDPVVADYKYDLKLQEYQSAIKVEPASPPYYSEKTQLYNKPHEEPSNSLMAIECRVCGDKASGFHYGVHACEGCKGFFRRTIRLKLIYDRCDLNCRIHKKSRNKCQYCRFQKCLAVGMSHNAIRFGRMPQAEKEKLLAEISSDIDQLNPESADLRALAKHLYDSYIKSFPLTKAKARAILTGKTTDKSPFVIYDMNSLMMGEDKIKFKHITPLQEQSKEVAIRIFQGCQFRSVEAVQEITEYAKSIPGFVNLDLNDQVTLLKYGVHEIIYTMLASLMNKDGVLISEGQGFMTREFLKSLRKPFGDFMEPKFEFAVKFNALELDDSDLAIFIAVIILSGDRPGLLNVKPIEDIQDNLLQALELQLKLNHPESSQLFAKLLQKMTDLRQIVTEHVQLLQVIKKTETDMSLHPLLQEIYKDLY
Chain of Estrogen receptor (Homo sapiens) (P03372 whole entry, looked up, the tested form may be a part): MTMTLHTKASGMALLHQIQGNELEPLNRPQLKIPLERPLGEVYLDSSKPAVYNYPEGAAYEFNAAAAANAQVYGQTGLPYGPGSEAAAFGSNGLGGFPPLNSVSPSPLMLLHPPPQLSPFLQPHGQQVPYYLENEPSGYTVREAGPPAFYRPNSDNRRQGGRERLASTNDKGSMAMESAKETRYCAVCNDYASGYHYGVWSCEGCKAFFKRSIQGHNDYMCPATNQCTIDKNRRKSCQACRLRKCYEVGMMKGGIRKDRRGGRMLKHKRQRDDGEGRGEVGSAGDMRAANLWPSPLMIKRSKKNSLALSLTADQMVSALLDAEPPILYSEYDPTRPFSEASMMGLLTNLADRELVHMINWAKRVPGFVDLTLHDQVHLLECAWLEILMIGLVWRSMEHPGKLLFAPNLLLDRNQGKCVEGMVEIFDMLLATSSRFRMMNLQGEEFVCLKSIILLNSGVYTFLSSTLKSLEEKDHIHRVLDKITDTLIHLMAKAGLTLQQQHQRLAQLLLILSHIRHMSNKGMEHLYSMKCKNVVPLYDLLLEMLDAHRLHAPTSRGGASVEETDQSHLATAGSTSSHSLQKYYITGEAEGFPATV

Oc1ccccc1Cc1ccccc1O
inactive: [3]
active: [1] 27.3 µM and 8.24 µM | [2] 26.5 µM and 7.86 µM | [4] 29.1 µM and 18.2 µM | [5] 26.9 µM and 8.47 µM | [6] 27 µM and 10.5 µM | [7] 43.4 µM and 30.3 µM

C=C1C[C@H]2[C@@H]3C=C(C)C4=CC(=O)CC[C@]4(C)[C@H]3CC[C@]2(C)[C@@]1(OC(C)=O)C(C)=O
inactive: [1] | [2] | [3] | [4] | [7]

CC(C)(C)NC(=O)[C@H]1CC[C@H]2[C@@H]3CC[C@H]4NC(=O)C=C[C@]4(C)[C@H]3CC[C@]12C
inactive: [2]
active: [1] 142 µM | [4] 67.5 µM | [5] 33.5 µM | [6] 100 µM

CCCCCCCCCCCCc1ccc(O)cc1
active: [2] 274 nM and 44 nM | [4] 377 nM and 126 nM | [5] 546 nM and 167 nM | [6] 610 nM and 239 nM
inactive: [1] | [8] | [7]

CC(CCC(=O)O)(c1ccc(O)cc1)c1ccc(O)cc1
active: [1] 46.6 µM and 34.7 µM | [4] 42.6 µM and 13.2 µM | [5] 17.4 µM and 2.94 µM | [6] 27.5 µM
inactive: [9] | [2] | [10] | [8] | [6] | [7]

O=C(O)/C=C/c1ccccc1
inactive: [1] | [4] | [5] | [7]
active: [2] 31.6 µM

N#Cc1ccc(C2CCCc3cncn32)cc1 (stereo not drawn)
inactive: [1] | [9] | [4] | [5] | [6] | [7]
active: [2] 50 µM | [4] 93.7 µM

COc1ccc(C(=O)c2ccccc2)c(O)c1
active: [1] 9.9 µM | [2] 5.07 µM and 26 µM | [4] 43.3 µM and 14.3 µM | [5] 6.54 µM and 26.4 µM | [6] 7.66 µM and 2.39 µM | [7] 74.1 µM and 41.1 µM

COc1ccc(-c2coc3cc(O)cc(O)c3c2=O)cc1
active: [1] 260 nM and 38 nM | [9] 10 µM and 6.25 µM | [2] 1.07 µM and 98.3 nM | [4] 2.28 µM and 310 nM | [5] 931 nM and 276 nM | [6] 501 nM and 6.78 nM
inactive: [10] | [7]

Oc1ccc(-c2ccccc2)c(Cl)c1
active: [1] 4.34 µM and 9.01 µM | [4] 9.03 µM and 7 µM | [5] 5.18 µM and 4.36 µM | [6] 5.62 µM and 3.17 µM | [7] 33.4 µM and 28.7 µM
inactive: [2] | [3]

Reference: PubChem BioAssay (EPA / NIEHS)
